Bioassay records (PubChem)
The list is not random: actives were taken first. Their share in the collection is about 8.1%.
ELG1 repair inh: ELG1-dependent DNA repair inhibition. HEK293T ELG1-luciferase reporter, luminescence, 16 h; DNA damage induced by 5-fluorouridine. Potency, µM (doses to about 46.1 µM), for inactives: top-dose activity change, negative = inhibition, most hits filed as inhibitors. 330,000 compounds, 2.3% hits. AID 504467; note: % is set by controls: 0 for no effect and ±100 for the full control effect; nearly all actives have a fitted effect of over 55% in size
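5-Fluorouridine DNA damage + compound/DMSO, 2,000 cells/well, 16 h, 37 °C/5% CO2. ONE-Glo, 30 min RT, luminescence. Readout = decrease in reporter signal.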
KB-3-1 cytotox: kills parental KB-3-1 adenocarcinoma cells; KB-3-1 viability, CellTiter-Glo ATP luminescence, 72 h; Potency, µM (titrated, usually from 46.1 µM), usual class: cytotoxic; 400,000 compounds, 1.4% hits; AID 1347075; note: % is set by controls: 0 for no effect and ±100 for the full control effect; nearly all actives have a fitted effect of over 60% in size
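Luminescent ATP read-out (CellTiter-Glo) measures survival of drug-naive KB-3-1 cells after 72 h compound exposure at 37 °C. Titration series was screened from lowest to highest concentration, with DMSO vehicle plates as background controls.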
MCF10A rerep: induces DNA re-replication in MCF 10a normal breast cells. MCF 10A DNA re-replication, Hoechst nuclear intensity, 48 h. Potency, µM (highest dose often 46.1 µM), without a hit: at the highest dose activity, positive = re-replication, actives largely listed as activators. 350,000 compounds, 2.9% hits. AID 624296; note: % of control where 0% means no effect; nearly all actives have a fitted effect of over 50% in size
SW480 rerep: inducers of DNA re-replication in SW480 colon cancer cells. 340,000 compounds, 1.8% hits. Potency, µM (series often up to 46.1 µM), inactives show top-dose re-replication activation, actives largely listed as activators. SW480 DNA re-replication, Hoechst DNA content imaging, 48 h; note: % of control where 0% means no effect; nearly all actives have a fitted effect of over 55% in size
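First, 250 cells per well were seeded. Next, compound or vehicle (23 nL) was pinned in, plates sat 48 hr at 37 C. Finally Hoechst was added for 40 min before fluorescence scanning.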
KB-V1 cytotox: kills drug-selected multidrug resistant KB-V1 cells | KB-V1 MDR cells viability, CellTiter-Glo, 72 h | Potency, µM (titrated, usually from 46.1 µM), usual class: cytotoxic | 400,000 compounds, 3.4% hits; note: % is set by controls: 0 for no effect and ±100 for the full control effect; nearly all actives have a fitted effect of over 60% in size
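KB-V1 cells (P-gp-expressing MDR subline of KB-3-1) in phenol-red-free DMEM with 10% FBS were exposed to library compounds over a concentration series for 72 h at 37 degrees C. Viability read by CellTiter-Glo luminescence; concentration-effect curves fitted after normalization.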
The depositor's hits bear a star; i = inactive; ? = inconclusive; / = no result given. Calls come from the whole dose curve; as a rule, active = well fitted curve in the direction sought with a large enough effect; inconclusive = small, poorly fitted or top-dose-only effect, or another doubt; inactive = no such curve, though single readings can be large; an effect the other way counts as inactive or inconclusive. Potency is the fitted concentration of half-maximal effect.

SMILES	ELG1 repair inh	KB-3-1 cytotox	MCF10A rerep	SW480 rerep	KB-V1 cytotox
CCOC(=O)C1Nc2ccc(C(F)(F)F)cc2C2c3ccccc3CC12 (stereo not given)	/	16µM*	?	3%	18µM*
Cc1ccc(-c2noc(CN(C(=O)C(c3ccccc3)c3ccccc3)C(C)C)n2)cc1	?	?	10%	?	8.2µM*
NC(=S)N/N=C/c1coc2c(ccc3ccccc32)c1=O	?	6.5µM*	-4%	16%	5.2µM*
COc1ccc(OC)c(/C=C/C(=O)Nc2ccc3c(c2)CCC3)c1	2%	i	13%	-3%	16µM*
COc1ccc(NC(=O)CN(c2ccc(C)cc2)S(=O)(=O)c2c(C)nn(C)c2C)cc1OC	-26%	?	4%	0%	13µM*
CCN1CCN(CCc2nc3cc([N+](=O)[O-])ccc3n2C)CC1	0%	i	-4%	-130%	i
COc1ccc(N(C)S(=O)(=O)c2cccc(C(=O)NC3CCCCCC3)c2)cc1	?	i	?	26%	?
Cc1ccc2cc(C#N)c(NCc3ccccc3)nc2c1	3%	i	9.2µM*	?	i
CN(C)C(=O)CSc1nnc(-c2cccnc2)n1-c1ccccc1	-2%	i	2%	-6%	i
CCCCN(C(=O)c1cnc(C)cn1)c1c(N)n(CCC)c(=O)[nH]c1=O	13%	i	1%	?	i
COc1ccc(S(=O)(=O)Cc2ccc(C(=O)N3CCN(c4ccccc4)CC3)o2)cc1	?	i	2%	-1%	i
C/C(=N\NC(=O)c1ccc(OC2CCCC2)cc1)c1ccc(O)cc1	6%	3.7µM*	?	9%	?
C/C(=N/NC(=O)COc1cc(C)ccc1C(C)C)C(=O)O	-6%	i	?	9%	i
CCOC(=O)c1c(CN2CCOCC2)oc2ccc(OC)cc12	-4%	i	1%	-1%	16µM*
CCOC(=O)C1CCN(Cc2c(O)ccc3ccccc23)CC1	0%	i	37%	-4%	i
CCOC(=O)c1c2c(c(=S)n(-c3ccccc3)c1N)CCC2	?	i	?	?	21µM*
Cc1onc(-c2c(F)cccc2Cl)c1C(=O)NC1=NCCS1	?	i	2%	0%	i
O=c1c2ccccc2ncn1-c1ccc(Br)cc1[N+](=O)[O-]	-3%	i	?	5.8µM*	i
C[C@@H]1CC[C@]2(C(=O)O)CC[C@]3(C)C(=CCC4[C@@]5(C)CC[C@H](O)[C@@](C)(C(=O)O)C5CC[C@]43C)C2[C@]1(C)O (stereo not given in full)	28%	i	-23%	-8%	i
CSc1nsc(/C=C/Nc2ccc(C)c(C)c2)c1C#N	0%	i	1.2µM*	18µM*	i
CC(C)(C)C(=O)Nc1sc2c(c1-c1nc3ccccc3[nH]1)CCCC2	3%	i	13µM*	2%	i
Cc1ccc(NC(=S)NCC23C=CC(O2)C2C(=O)N(c4ccc(C)cc4)C(=O)C23)cc1 (stereo not given)	-15%	i	?	?	13µM*
COc1ccc(-n2nnnc2/C=C\Nc2ccccc2C(=O)c2ccccc2)cc1	-9%	5.8µM*	26%	10µM*	4.6µM*
COc1ccc(NS(=O)(=O)c2cc([N+](=O)[O-])ccc2N/N=C/c2c(C)[nH]c3ccccc23)cc1	/	i	9.2µM*	15%	i
CC(=O)c1ccc(N2CCN(C(=S)Nc3ccc(Oc4ccccc4)cc3)CC2)cc1	5.8µM*	i	?	-4%	?
SMILES	ELG1 repair inh	KB-3-1 cytotox	MCF10A rerep	SW480 rerep	KB-V1 cytotox
Oc1ccc2ccccc2c1/C=C/c1ccc2c(Br)cc(Br)c(O)c2n1	/	?	8.2µM*	18µM*	4.1µM*
O=C(NCc1ccco1)c1ccc(CS(=O)Cc2cccc(Cl)c2)o1 (stereo not given)	9%	i	0%	-3%	i
CCOc1ccccc1NC(=O)C(=O)CC(=O)c1ccc(OC)cc1	?	i	9%	27%	16µM*
CN(NC(=O)c1ccc(Cl)cc1)c1nc(-c2ccccc2)nnc1C(F)(F)F	?	?	?	-2%	15µM*
Cn1c(=O)n(C)c2cc([N+](=O)[O-])c(N3CCN(C(=O)c4ccccc4Cl)CC3)cc21	?	23µM*	-8%	-18%	16µM*
O=C(c1cc([N+](=O)[O-])ccc1N1CCCCC1)N1CCCCC1	7%	i	-4%	-9%	16µM*
Cn1c(C(=O)OC(C(=O)NCC2CCCO2)c2cccnc2)cc2sccc21 (stereo not given)	?	i	?	1.3µM*	i
Cc1ccc(-n2nnnc2CNC(=O)c2ccc([N+](=O)[O-])o2)cc1C	?	15µM*	?	13µM*	i
c1ccc(CN=C2NN=C(c3cc4ccccc4o3)CS2)cc1	?	i	?	?	i
Cc1cc(N/C=C/C(=O)c2cccs2)ccc1F	?	i	-1%	-2%	i
COc1ccc(-n2nc(C(=O)NCC(=O)N3CCCC3)c3ccccc3c2=O)cc1	18%	i	2%	-14%	?
CC(OC(=O)c1cccn1C)C(=O)Nc1ccc2c(c1)OCO2 (stereo not given)	-7%	?	-7%	0%	i
COc1ccc(Nc2ncnc3scc(-c4ccc(OC)cc4)c23)cc1	12µM*	4.1µM*	5.2µM*	15µM*	3.3µM*
O=C(c1ccc(C(F)(F)F)n(Cc2ccc(Cl)cc2)c1=O)N1CCOCC1	16%	i	3%	-21%	i
CCc1c(C)sc2c1CCN(Cc1ccccc1F)C2c1ccccc1 (stereo not given)	/	18µM*	/	/	?
Cc1ccc2c(c1)-c1ncc(C(=O)c3ccccc3O)cc1CO2	/	i	/	/	?
CC1CCN(S(=O)(=O)c2ccc(C(=O)Nc3sccc3C(N)=O)cc2)CC1	?	i	?	-8%	i
COc1cc(/C=C/c2ccc3cccc(O)c3n2)ccc1O	?	?	12µM*	24%	i
COc1ccc(S(=O)(=O)N2CC=C(C(=O)Nc3ccc(NC(C)=O)cc3)CC2)cc1	-6%	i	?	-5%	i
O=C(CCNS(=O)(=O)c1ccc(Br)cc1)N1CCCCCCC1	6%	i	6%	-4%	?
COc1ccccc1C(=O)N/N=C(\C)c1ccc(NC(=O)C2CC2)cc1	-4%	i	?	1%	?
CCOC(=O)c1sc2nc3c(cc2c1N)COC(C(C)C)C3 (stereo not given)	?	i	20%	-1%	i
